The full data set covers some 7,900 targets. This sample favours those with a hit. About 0.6% of all pairs of compound and target were hits. Unmarked numbers belong to inactive results.
Legend:
Experiment in all cases: log2 fold change, soluble protein after heating vs DMSO (PISA); higher = thermal stabilisation; K562 cells, 10 uM, 30 min; active = over 0.2 and 3.5 SD of the protein, either way, in both replicates (recomputed)
[1] = compound: Cc1ccc(NC(=O)c2ccc(CN3CC[C@H](N(C)C)C3)c(C(F)(F)F)c2)cc1Nc1nccc(-c2cncnc2)n1 [bafetinib]
Outline: (§1)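 K562 cells at 2×10^6 cells/mL were treated for 30 min with 10 μM compound, and aliquots were heated for 3 min over 48°C-58°C before pooling. Extraction used PBS with 0.5% NP-40 at 4°C, and soluble protein was the supernatant after 21,000xg for 90 min, measured by TMTpro 16plex LC-MS/MS with channel sums equalised. Thermal stability values, relative to control samples and from duplicates, are log2 fold changes.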

[2] = compound: Cc1cccc(CC(=O)N2CCc3c2ccc(-c2cn(C)c4ncnc(N)c24)c3F)n1
Outline: as §1

[3] = compound: Cc1cn(-c2cc(NC(=O)c3ccc(C)c(Nc4nccc(-c5cccnc5)n4)c3)cc(C(F)(F)F)c2)cn1 [nilotinib]
Outline: as §1

[4] = compound: Cc1nc(Nc2n[nH]c3c2CN(C(=O)N[C@H](CN(C)C)c2ccccc2)C3(C)C)c2sccc2n1
Outline: as §1

[5] = compound: Cc1nc(Nc2ncc(C(=O)Nc3c(C)cccc3Cl)s2)cc(N2CCN(CCO)CC2)n1 [dasatinib]
Outline: as §1

[6] = compound: Cc1ncc(-c2ccnc(Nc3ccc(S(C)(=O)=O)cc3)n2)n1C(C)C
Outline: as §1

[7] = compound: Cn1cc(-c2ccc3c(c2)CCN3C(=O)Cc2cccc(C(F)(F)F)c2)c2c(N)ncnc21
Outline: as §1

[8] = compound: Cn1cc(-c2ccc3nnc(C(F)(F)c4ccc5ncccc5c4)n3n2)cn1
Outline: as §1

[9] = compound: Cn1cncc1[C@@](N)(c1ccc(Cl)cc1)c1ccc2c(c1)c(-c1cccc(Cl)c1)cc(=O)n2C [tipifarnib]
Outline: as §1

[10] = compound: FC(F)(F)c1ccc(/C=C/c2nc(COc3ccc(CCCCn4ccnn4)cc3)co2)cc1 [mubritinib]
Outline: as §1

Chain of UniProt Q92844 (Q92844 whole entry, looked up): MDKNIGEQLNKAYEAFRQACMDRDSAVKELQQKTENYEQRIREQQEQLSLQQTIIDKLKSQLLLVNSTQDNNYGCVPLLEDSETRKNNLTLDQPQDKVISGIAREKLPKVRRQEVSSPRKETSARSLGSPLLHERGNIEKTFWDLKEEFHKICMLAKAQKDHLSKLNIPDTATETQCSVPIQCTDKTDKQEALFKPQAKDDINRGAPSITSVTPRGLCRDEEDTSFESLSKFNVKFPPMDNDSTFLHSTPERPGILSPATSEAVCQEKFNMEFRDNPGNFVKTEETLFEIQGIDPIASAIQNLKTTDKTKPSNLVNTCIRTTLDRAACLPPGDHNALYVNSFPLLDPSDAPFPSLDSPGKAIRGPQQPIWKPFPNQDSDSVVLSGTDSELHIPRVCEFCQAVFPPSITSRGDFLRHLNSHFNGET
Chain of UniProt O75494 (O75494 whole entry, looked up): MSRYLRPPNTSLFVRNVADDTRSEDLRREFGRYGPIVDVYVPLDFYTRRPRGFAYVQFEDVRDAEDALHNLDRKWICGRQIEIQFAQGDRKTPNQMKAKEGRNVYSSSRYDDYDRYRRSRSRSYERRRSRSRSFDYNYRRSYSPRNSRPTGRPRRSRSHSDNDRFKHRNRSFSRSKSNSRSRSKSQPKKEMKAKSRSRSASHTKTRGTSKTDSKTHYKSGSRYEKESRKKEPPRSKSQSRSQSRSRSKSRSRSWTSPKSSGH
Chain of UniProt Q9Y5X3 (Q9Y5X3 whole entry, looked up): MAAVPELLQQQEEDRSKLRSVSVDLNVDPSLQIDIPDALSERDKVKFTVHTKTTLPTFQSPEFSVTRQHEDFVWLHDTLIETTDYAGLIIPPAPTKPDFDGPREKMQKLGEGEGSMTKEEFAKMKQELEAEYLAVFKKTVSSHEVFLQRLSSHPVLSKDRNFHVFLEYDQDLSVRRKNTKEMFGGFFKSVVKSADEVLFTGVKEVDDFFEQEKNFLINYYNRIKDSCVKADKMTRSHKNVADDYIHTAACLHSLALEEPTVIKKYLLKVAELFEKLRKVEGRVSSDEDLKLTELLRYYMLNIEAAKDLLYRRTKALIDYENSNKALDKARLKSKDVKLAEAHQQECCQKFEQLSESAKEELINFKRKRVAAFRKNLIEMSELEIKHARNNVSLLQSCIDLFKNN
Chain of UniProt O95149 (O95149 whole entry, looked up): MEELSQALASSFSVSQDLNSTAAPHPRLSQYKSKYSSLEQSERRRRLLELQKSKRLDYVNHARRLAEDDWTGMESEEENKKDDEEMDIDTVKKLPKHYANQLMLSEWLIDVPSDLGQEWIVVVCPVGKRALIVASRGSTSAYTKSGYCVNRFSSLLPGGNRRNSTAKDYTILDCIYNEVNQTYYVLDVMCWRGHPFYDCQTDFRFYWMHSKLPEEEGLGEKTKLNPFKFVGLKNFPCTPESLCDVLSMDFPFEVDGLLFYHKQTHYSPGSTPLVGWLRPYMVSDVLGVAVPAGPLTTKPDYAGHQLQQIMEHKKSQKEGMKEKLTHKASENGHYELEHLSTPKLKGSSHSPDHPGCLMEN
Chain of UniProt Q92544 (Q92544 whole entry, looked up): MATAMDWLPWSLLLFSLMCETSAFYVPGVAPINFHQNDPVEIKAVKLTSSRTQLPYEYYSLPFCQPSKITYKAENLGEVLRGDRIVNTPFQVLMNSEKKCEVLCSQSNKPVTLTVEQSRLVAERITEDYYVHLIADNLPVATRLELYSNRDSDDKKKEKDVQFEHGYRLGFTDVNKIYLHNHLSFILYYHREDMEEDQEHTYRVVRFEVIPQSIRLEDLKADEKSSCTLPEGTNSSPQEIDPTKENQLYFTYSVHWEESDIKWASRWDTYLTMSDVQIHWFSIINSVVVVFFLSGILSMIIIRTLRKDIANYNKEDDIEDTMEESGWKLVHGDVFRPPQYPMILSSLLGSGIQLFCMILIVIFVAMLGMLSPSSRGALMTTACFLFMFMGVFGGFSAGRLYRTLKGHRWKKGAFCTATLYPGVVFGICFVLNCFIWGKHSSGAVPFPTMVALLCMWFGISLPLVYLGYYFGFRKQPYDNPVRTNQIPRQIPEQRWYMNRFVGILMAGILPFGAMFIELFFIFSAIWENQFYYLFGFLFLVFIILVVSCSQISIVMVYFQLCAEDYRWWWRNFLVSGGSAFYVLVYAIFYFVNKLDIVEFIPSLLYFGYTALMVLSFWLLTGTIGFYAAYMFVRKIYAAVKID
Chain of UniProt Q9P016 (Q9P016 whole entry, looked up): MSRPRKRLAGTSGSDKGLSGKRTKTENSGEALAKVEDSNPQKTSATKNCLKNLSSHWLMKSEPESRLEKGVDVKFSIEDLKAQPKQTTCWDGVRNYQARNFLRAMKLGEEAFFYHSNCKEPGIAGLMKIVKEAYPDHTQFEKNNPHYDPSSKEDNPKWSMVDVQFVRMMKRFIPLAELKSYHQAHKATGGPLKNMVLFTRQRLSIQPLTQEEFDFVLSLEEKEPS
Chain of UniProt P63165 (P63165 whole entry, looked up): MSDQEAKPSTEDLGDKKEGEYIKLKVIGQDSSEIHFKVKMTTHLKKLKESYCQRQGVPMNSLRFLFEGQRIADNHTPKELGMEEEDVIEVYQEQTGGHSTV
Chain of UniProt Q96BW9 (Q96BW9 whole entry, looked up): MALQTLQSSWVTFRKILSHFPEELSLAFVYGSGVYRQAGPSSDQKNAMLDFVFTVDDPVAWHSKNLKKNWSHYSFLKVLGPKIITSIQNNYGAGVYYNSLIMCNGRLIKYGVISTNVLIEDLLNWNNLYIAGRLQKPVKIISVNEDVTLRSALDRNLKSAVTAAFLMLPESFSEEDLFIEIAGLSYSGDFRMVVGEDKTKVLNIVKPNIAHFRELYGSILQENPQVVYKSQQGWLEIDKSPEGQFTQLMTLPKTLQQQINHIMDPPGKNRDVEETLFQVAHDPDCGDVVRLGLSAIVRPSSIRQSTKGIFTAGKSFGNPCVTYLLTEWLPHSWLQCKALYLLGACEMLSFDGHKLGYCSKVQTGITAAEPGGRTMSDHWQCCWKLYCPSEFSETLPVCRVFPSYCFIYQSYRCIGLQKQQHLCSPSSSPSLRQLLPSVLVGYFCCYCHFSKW
Chain of UniProt P53597 (P53597 whole entry, looked up): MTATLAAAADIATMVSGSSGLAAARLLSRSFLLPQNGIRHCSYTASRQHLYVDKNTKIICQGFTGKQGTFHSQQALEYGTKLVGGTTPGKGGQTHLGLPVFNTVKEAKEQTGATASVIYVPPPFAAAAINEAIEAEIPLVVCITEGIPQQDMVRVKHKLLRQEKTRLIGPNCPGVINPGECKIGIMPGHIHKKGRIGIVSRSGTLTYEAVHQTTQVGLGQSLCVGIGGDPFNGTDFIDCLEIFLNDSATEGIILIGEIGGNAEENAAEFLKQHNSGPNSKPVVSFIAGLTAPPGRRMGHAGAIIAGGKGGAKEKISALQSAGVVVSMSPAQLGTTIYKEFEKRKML
Chain of UniProt Q9Y5B9 (Q9Y5B9 whole entry, looked up): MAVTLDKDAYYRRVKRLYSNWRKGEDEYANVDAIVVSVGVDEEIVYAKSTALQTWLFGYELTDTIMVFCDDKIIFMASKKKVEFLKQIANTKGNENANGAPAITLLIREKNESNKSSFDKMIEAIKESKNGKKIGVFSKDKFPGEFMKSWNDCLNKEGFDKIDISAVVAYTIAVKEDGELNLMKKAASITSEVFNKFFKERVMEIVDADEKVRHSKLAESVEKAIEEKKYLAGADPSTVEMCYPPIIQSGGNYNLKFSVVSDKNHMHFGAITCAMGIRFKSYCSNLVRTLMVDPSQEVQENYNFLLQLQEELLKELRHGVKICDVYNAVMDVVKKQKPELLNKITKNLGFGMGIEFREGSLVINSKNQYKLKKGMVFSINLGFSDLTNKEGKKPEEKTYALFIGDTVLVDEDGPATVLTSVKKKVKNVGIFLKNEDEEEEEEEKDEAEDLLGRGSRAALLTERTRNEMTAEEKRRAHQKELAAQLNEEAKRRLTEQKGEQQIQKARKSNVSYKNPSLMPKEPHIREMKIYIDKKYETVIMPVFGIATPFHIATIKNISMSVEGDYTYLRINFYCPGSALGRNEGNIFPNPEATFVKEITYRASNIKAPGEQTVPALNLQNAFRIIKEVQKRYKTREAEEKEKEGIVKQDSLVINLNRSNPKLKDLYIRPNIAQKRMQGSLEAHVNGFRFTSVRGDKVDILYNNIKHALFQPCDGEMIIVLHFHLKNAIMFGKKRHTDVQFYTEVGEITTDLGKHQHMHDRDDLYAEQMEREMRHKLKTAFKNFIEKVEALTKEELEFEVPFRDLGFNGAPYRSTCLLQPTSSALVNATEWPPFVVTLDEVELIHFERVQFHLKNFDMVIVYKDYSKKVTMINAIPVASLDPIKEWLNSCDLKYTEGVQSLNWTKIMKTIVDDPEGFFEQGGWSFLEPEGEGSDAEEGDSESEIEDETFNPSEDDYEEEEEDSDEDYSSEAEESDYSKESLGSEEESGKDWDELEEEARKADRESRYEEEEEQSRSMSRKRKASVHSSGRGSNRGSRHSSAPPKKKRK
Chain of UniProt O75663 (O75663 whole entry, looked up): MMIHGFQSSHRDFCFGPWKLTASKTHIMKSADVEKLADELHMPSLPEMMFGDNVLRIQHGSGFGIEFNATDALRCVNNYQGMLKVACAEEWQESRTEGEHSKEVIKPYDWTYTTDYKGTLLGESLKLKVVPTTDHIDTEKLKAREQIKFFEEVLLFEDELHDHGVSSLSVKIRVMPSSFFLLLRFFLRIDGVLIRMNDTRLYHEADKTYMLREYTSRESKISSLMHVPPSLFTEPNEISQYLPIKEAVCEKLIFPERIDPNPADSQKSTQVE
Chain of UniProt Q8N5G0 (Q8N5G0 whole entry, looked up): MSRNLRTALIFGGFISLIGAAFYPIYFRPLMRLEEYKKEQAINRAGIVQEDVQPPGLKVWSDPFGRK
Chain of UniProt Q5JUR7 (Q5JUR7 whole entry, looked up): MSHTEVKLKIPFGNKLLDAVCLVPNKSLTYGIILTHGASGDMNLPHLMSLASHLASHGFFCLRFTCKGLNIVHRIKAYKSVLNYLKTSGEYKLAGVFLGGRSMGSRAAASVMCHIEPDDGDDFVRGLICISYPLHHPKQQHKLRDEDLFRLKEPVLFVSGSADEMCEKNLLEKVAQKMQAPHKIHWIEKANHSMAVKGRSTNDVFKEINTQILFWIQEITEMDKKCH

Target | log2 fold change [1] | log2 fold change [2] | log2 fold change [3] | log2 fold change [4] | log2 fold change [5] | log2 fold change [6] | log2 fold change [7] | log2 fold change [8] | log2 fold change [9] | log2 fold change [10]
SUCLG1 (UniProt P53597) | -0.065 | -0.01 | -0.077 | 0.029 | -0.025 | -0.008 | 0.027 | 0.078 | -0.008 | -0.273 (active)
SRRM2 (UniProt Q9UQ35) | 0.068 | 0.044 | 0.02 | -0.936 (active) | 0.079 | -0.261 | 0.048 | 0.022 | 0.077 | 0.035
SUPT5H (UniProt O00267) | -0.044 | 0.033 | -0.055 | -0.042 | -0.082 | 0.01 | 0.024 | 0.036 | -0.037 | 0.031
SMIM20 isoform 2 (UniProt Q8N5G0) | -0.011 | -0.011 | -0.037 | -0.001 | 0.012 | -0.102 | 0.05 | 0.156 | 0.017 | 0.009
THRAP3 (UniProt Q9Y2W1) | 0.052 | -0.025 | 0.049 | -0.177 | -0.009 | 0 | -0.045 | -0.033 | 0.118 | 0.063
STARD3 (UniProt Q14849) | -0.097 | 0.064 | 0.215 | 0.218 | 0.284 | 0.068 | 0.119 | -0.018 | 0.022 | -0.067
SREK1 isoform 2 (UniProt Q8WXA9) | 0.07 | 0.015 | 0.156 | -0.593 (active) | -0.095 | 0.005 | -0.006 | -0.11 | 0.031 | 0.063
SUCLA2 (UniProt Q9P2R7) | 0 | -0.065 | -0.098 | 0.057 | -0.149 | -0.04 | 0.005 | 0.038 | -0.01 | -0.697 (active)
TECR (UniProt Q9NZ01) | -0.133 | 0.057 | -0.123 | -0.035 | -0.109 | 0.021 | -0.006 | -0.012 | -0.135 | 0.016
SNX5 (UniProt Q9Y5X3) | -0.154 | 0.11 | -0.078 | 0.006 | -0.169 | -0.314 | 0.05 | 0.001 | -0.027 | 0.082
SLC4A2 (UniProt P04920) | -0.101 | -0.037 | 0.027 | -0.165 | -0.125 | 0.043 | 0.023 | -0.045 | -0.068 | 0.029
SRSF10 (UniProt O75494) | 0.044 | -0.1 | 0.089 | -0.079 | 0.336 | 0.076 | -0.498 | -0.173 | 0.215 | -0.089
TBC1D23 (UniProt Q9NUY8) | -0.141 | 0.041 | -0.113 | -0.032 | -0.155 | -0.056 | 0.025 | 0.006 | 0.003 | -0.011
TK1 (UniProt P04183) | -0.04 | -0.028 | -0.002 | 0.028 | 0.032 | -0.036 | 0.015 | 0 | 0 | 0.056
TM9SF4 (UniProt Q92544) | 0.034 | 0.252 (active) | 0.005 | 0.012 | 0.127 | 0.037 | -0.021 | 0.004 | -0.061 | 0.007
SLC9A6 isoform 2 (UniProt Q92581) | -0.049 | 0.012 | 0.039 | 0.011 | 0.017 | -0.002 | -0.019 | 0.026 | 0.047 | 0.033
SPTBN4 (UniProt Q9H254) | -0.036 | -0.044 | -0.167 | 0.027 | 0.017 | -0.04 | -0.014 | 0.03 | -0.09 | 0.066
TARBP1 (UniProt Q13395) | -0.022 | 0.005 | 0.019 | 0.081 | -0.058 | -0.026 | 0.116 | -0.013 | 0.036 | -0.055
STAM2 (UniProt O75886) | -0.067 | 0.014 | 0.007 | -0.077 | 0.044 | -0.008 | 0.016 | 0.009 | -0.012 | 0.019
TCERG1 (UniProt O14776) | 0.03 | 0.077 | -0.093 | -0.24 | -0.26 | 0.02 | 0.088 | 0.07 | -0.097 | 0.183
SUOX (UniProt P51687) | -0.084 | -0.181 | 0.063 | 0.013 | 0 | -0.066 | -0.015 | 0.063 | 0.019 | 0.032
SUPT16H (UniProt Q9Y5B9) | 0.006 | 0.049 | 0.011 | -0.088 | -0.269 | -0.103 | 0.073 | 0.108 | -0.088 | 0.047
TEX30 (UniProt Q5JUR7) | -0.01 | -0.053 | -0.147 | -0.095 | -0.2 | -0.016 | 0.084 | -0.004 | -0.18 | 0.033
SUMO1 (UniProt P63165) | -0.071 | -0.023 | -0.022 | -0.078 | 0.041 | -0.04 | -0.209 | -0.068 | -0.35 | 0.001
TIPRL (UniProt O75663) | -0.052 | 0.066 | -0.022 | -0.025 | -0.103 | -0.035 | 0.032 | 0.048 | -0.16 | 0.098
TANK (UniProt Q92844) | -0.049 | -0.106 | 0.054 | 0.337 (active) | -0.025 | 0.082 | -0.021 | -0.036 | -0.016 | 0.03
TBC1D9B (UniProt Q66K14) | -0.262 | -0.042 | -0.055 | 0.053 | -0.156 | -0.034 | 0.07 | -0.06 | 0.019 | 0.203
THYN1 (UniProt Q9P016) | 0.009 | -0.028 | -0.021 | 0.044 | -0.097 | -0.009 | -0.015 | 0.013 | -0.036 | 0.031
TAMM41 isoform 3 (UniProt Q96BW9) | -0.278 (active) | -0.041 | -0.112 | -0.005 | -0.108 | 0.026 | 0.037 | 0.028 | -0.043 | -0.044
SNUPN (UniProt O95149) | -0.031 | 0.006 | -0.025 | -0.009 | -0.051 | 0.018 | 0.013 | -0.054 | 0.003 | 0.06

Reference: the supplement of paper PMC10849652
